From PubChem BioAssay (NCI)
The panel holds about 83,000 compounds, 20% with a hit somewhere; the sample as a whole holds those more often.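 Values shown are percent growth following 48 h exposure of cells in 96-well plates to a single concentration of compound; below 10 was considered active.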 Values without a mark were called inactive. Activity calls are given as the source filed them.

Columns and labels:
Assay in all cases: NCI-60 one-dose screen, 48 h (100 = growth as untreated, 0 = no growth, -100 = all killed)
Details in all cases: 10 µM unless noted
SK-MEL-2 melanoma = system: SK-MEL-2 melanoma
EKVX NSCLC = system: EKVX NSCLC
SN12C renal = system: SN12C renal
UO-31 renal = system: UO-31 renal
TK-10 renal = system: TK-10 renal
ACHN renal = system: ACHN renal
A498 renal = system: A498 renal
MOLT-4 leukemia = system: MOLT-4 leukemia
CAKI-1 renal = system: CAKI-1 renal
CCRF-CEM leukemia = system: CCRF-CEM leukemia

CC(=O)OCC1OC(n2cnc3c(=S)nc(N)[nH]c32)C(OC(C)=O)C1OC(C)=O (centres undefined)
growth (SK-MEL-2 melanoma): 95.2%
growth (EKVX NSCLC): 83.9%
growth (SN12C renal): 97.4%
growth (UO-31 renal): 72.6%
growth (TK-10 renal): 82.4%
growth (ACHN renal): 72.1%
growth (A498 renal): 105%
growth (MOLT-4 leukemia): 2.42% (active)

CCOS(=O)(=O)c1ccc([N+](=O)[O-])cc1
growth (SK-MEL-2 melanoma): 102%
growth (EKVX NSCLC): 110%
growth (SN12C renal): 101%
growth (UO-31 renal): 88.9%
growth (TK-10 renal): 95%
growth (ACHN renal): 103%
growth (CAKI-1 renal): 99%
growth (CCRF-CEM leukemia): 99.2%
growth (MOLT-4 leukemia): 98.5%

Cc1c(Cl)cccc1NC(=S)NC(=O)c1ccccc1
growth (SK-MEL-2 melanoma): 96%
growth (EKVX NSCLC): 71.6%
growth (SN12C renal): 98.6%
growth (UO-31 renal): 85.5%
growth (TK-10 renal): 93.5%
growth (ACHN renal): 113%
growth (CAKI-1 renal): 79.4%
growth (CCRF-CEM leukemia): 95.3%
growth (MOLT-4 leukemia): 83.9%

O=C1CSc2ccccc2N1
growth (SK-MEL-2 melanoma): 103%
growth (EKVX NSCLC): 97%
growth (SN12C renal): 100%
growth (UO-31 renal): 69.2%
growth (TK-10 renal): 105%
growth (ACHN renal): 110%
growth (A498 renal): 97.2%
growth (CCRF-CEM leukemia): 96.6%
growth (MOLT-4 leukemia): 114%

Nc1ccccc1SC1CC(=O)N(c2ccc(Cl)c(Cl)c2)C1=O (centres undefined)
growth (SK-MEL-2 melanoma): 12.9%
growth (EKVX NSCLC): 86.4%
growth (SN12C renal): 115%
growth (UO-31 renal): 72.6%
growth (TK-10 renal): 137%
growth (ACHN renal): 108%
growth (A498 renal): 84.8%
growth (MOLT-4 leukemia): 109%

CCC(=O)C1C(=O)c2ccccc2C1=O
growth (SK-MEL-2 melanoma): 102%
growth (EKVX NSCLC): 82.6%
growth (SN12C renal): 109%
growth (UO-31 renal): 68.8%
growth (TK-10 renal): 114%
growth (ACHN renal): 115%
growth (A498 renal): 114%
growth (CCRF-CEM leukemia): 107%
growth (MOLT-4 leukemia): 136%

Nc1ncc([N+](=O)[O-])cn1
growth (SK-MEL-2 melanoma): 93.1%
growth (EKVX NSCLC): 105%
growth (SN12C renal): 101%
growth (UO-31 renal): 90%
growth (TK-10 renal): 94.5%
growth (ACHN renal): 109%
growth (A498 renal): 87.8%
growth (CCRF-CEM leukemia): 98.4%

COc1ccc2c(c1)Nc1ccccc1S2
growth (SK-MEL-2 melanoma): 112%
growth (EKVX NSCLC): 105%
growth (SN12C renal): 107%
growth (UO-31 renal): 93%
growth (TK-10 renal): 107%
growth (ACHN renal): 114%
growth (CCRF-CEM leukemia): 104%
growth (MOLT-4 leukemia): 106%

Cc1ccc[n+](CCC(N)=O)c1
growth (SK-MEL-2 melanoma): 97.7%
growth (EKVX NSCLC): 90.2%
growth (SN12C renal): 92%
growth (UO-31 renal): 85.9%
growth (TK-10 renal): 94.9%
growth (ACHN renal): 105%
growth (CAKI-1 renal): 91.6%
growth (MOLT-4 leukemia): 90.9%

NC(CCl)=NCC12CC3CC(CC(C3)C1)C2
growth (SK-MEL-2 melanoma): -44.6% (active)
growth (EKVX NSCLC): -7.97% (active)
growth (SN12C renal): 9.41% (active)
growth (UO-31 renal): -98.5% (active)
growth (TK-10 renal): -2.27% (active)
growth (ACHN renal): 11.8%
growth (A498 renal): 33%
growth (CCRF-CEM leukemia): -15.8% (active)
growth (MOLT-4 leukemia): 27.4%

CC12CCC3c4ccc(O)cc4CCC3C1CCC2=O (centres undefined)
growth (SK-MEL-2 melanoma): 98.7%
growth (EKVX NSCLC): 83.8%
growth (SN12C renal): 96.2%
growth (UO-31 renal): 81.7%
growth (TK-10 renal): 91.1%
growth (ACHN renal): 103%
growth (CAKI-1 renal): 102%
growth (CCRF-CEM leukemia): 93.7%
growth (MOLT-4 leukemia): 81.1%

O=C(O)CCCCCNC(=O)OCc1ccccc1
growth (SK-MEL-2 melanoma): 119%
growth (EKVX NSCLC): 98.1%
growth (SN12C renal): 97%
growth (UO-31 renal): 72.9%
growth (TK-10 renal): 109%
growth (ACHN renal): 101%
growth (A498 renal): 103%
growth (CCRF-CEM leukemia): 0.55% (active)
growth (MOLT-4 leukemia): 110%

Nc1ccc2c(c1)Cc1cc(N)c(N)cc1-2
growth (SK-MEL-2 melanoma): 88.8%
growth (EKVX NSCLC): 88.6%
growth (UO-31 renal): 91.4%
growth (TK-10 renal): 119%
growth (ACHN renal): 101%
growth (CAKI-1 renal): 102%
growth (A498 renal): 98.8%
growth (CCRF-CEM leukemia): 105%

CCOC(=O)c1c(C)[nH]c(C)c1C=O
growth (SK-MEL-2 melanoma): 102%
growth (EKVX NSCLC): 102%
growth (UO-31 renal): 104%
growth (TK-10 renal): 95.9%
growth (ACHN renal): 102%
growth (CAKI-1 renal): 99.8%
growth (A498 renal): 92%
growth (CCRF-CEM leukemia): 79.8%

OCc1cccnc1
growth (SK-MEL-2 melanoma): 94%
growth (EKVX NSCLC): 107%
growth (SN12C renal): 99.2%
growth (UO-31 renal): 81.7%
growth (TK-10 renal): 102%
growth (CAKI-1 renal): 35.5%
growth (A498 renal): 78.4%
growth (CCRF-CEM leukemia): 92.1%
growth (MOLT-4 leukemia): 109%

CC(C)NC(=O)OCc1c(COC(=O)NC(C)C)c(-c2ccc(Cl)cc2)n2c1CCC2
growth (SK-MEL-2 melanoma): 94.4%
growth (EKVX NSCLC): 76.6%
growth (SN12C renal): 38.2%
growth (UO-31 renal): 50.6%
growth (TK-10 renal): 57.6%
growth (CAKI-1 renal): 6.56% (active)
growth (A498 renal): 44.5%
growth (CCRF-CEM leukemia): 51.5%
growth (MOLT-4 leukemia): 21.9%

COC(=O)C1=C(C)C(=O)CC1
growth (SK-MEL-2 melanoma): 115%
growth (EKVX NSCLC): 131%
growth (UO-31 renal): 89%
growth (TK-10 renal): 108%
growth (ACHN renal): 99.7%
growth (CAKI-1 renal): 116%
growth (A498 renal): 109%
growth (CCRF-CEM leukemia): 99.6%

CSCC[C@@H]1C(=O)N(C)[C@H](C(C)(C)C)N1C(=O)c1ccccc1
growth (SK-MEL-2 melanoma): 106%
growth (EKVX NSCLC): 102%
growth (SN12C renal): 104%
growth (UO-31 renal): 90.4%
growth (TK-10 renal): 106%
growth (CAKI-1 renal): 100%
growth (A498 renal): 126%
growth (CCRF-CEM leukemia): 111%
growth (MOLT-4 leukemia): 116%

CN(C)Cc1ccccn1
growth (SK-MEL-2 melanoma): 107%
growth (EKVX NSCLC): 99.5%
growth (SN12C renal): 100%
growth (UO-31 renal): 87.8%
growth (TK-10 renal): 105%
growth (CAKI-1 renal): 96.8%
growth (MOLT-4 leukemia): 107%

CC(=O)Nc1ccc(C(=O)c2ccc(S(=O)(=O)Nc3ccccc3)cc2)cc1
growth (SK-MEL-2 melanoma): 80.6%
growth (EKVX NSCLC): 105%
growth (SN12C renal): 98.6%
growth (UO-31 renal): 85.7%
growth (ACHN renal): 104%
growth (CAKI-1 renal): 106%
growth (A498 renal): 79.2%
growth (CCRF-CEM leukemia): 82.8%
growth (MOLT-4 leukemia): 102%

C=C(OC(C)=O)c1ccccc1
growth (SK-MEL-2 melanoma): 96.9%
growth (EKVX NSCLC): 111%
growth (SN12C renal): 96%
growth (UO-31 renal): 101%
growth (TK-10 renal): 100%
growth (CAKI-1 renal): 100%
growth (A498 renal): 95.3%

CN(C(=S)S(=O)(=O)C12CC3CC(CC(C3)C1)C2)c1ccccc1
growth (SK-MEL-2 melanoma): 69.2%
growth (EKVX NSCLC): 104%
growth (SN12C renal): 90.4%
growth (UO-31 renal): 71.5%
growth (TK-10 renal): 107%
growth (CAKI-1 renal): 81.8%
growth (A498 renal): 98.6%
growth (MOLT-4 leukemia): 11.9%

Cc1ccc2nc(-c3ccc(N=Cc4ccccc4O)cc3)sc2c1
growth (SK-MEL-2 melanoma): 101%
growth (EKVX NSCLC): 90.3%
growth (SN12C renal): 90.4%
growth (UO-31 renal): 60%
growth (TK-10 renal): 139%
growth (CAKI-1 renal): 67.7%
growth (A498 renal): 64.5%
growth (CCRF-CEM leukemia): 77.4%
growth (MOLT-4 leukemia): 82.3%

C(=C\c1ccncc1)/c1ccncc1
growth (SK-MEL-2 melanoma): 88.2%
growth (EKVX NSCLC): 105%
growth (UO-31 renal): 84.7%
growth (TK-10 renal): 102%
growth (ACHN renal): 98.9%
growth (CAKI-1 renal): 129%
growth (A498 renal): 120%
growth (CCRF-CEM leukemia): 101%

CC(=O)NC(CCC(=O)c1ccccc1)C(=O)O (centres undefined)
growth (SK-MEL-2 melanoma): 104%
growth (EKVX NSCLC): 99.2%
growth (SN12C renal): 98.5%
growth (UO-31 renal): 98.5%
growth (TK-10 renal): 93.8%
growth (CAKI-1 renal): 102%
growth (A498 renal): 99.4%
growth (CCRF-CEM leukemia): 103%

COc1c(CNC(=O)CCl)cc2[nH]c(C)cc2c1CNC(=O)CCl
growth (SK-MEL-2 melanoma): 54.9%
growth (EKVX NSCLC): 65.1%
growth (SN12C renal): 53.7%
growth (UO-31 renal): 60.7%
growth (TK-10 renal): 74.1%
growth (A498 renal): 84.4%
growth (CCRF-CEM leukemia): 25.6%
growth (MOLT-4 leukemia): 51%

CC1CN(CCO)CC(C)O1 (centres undefined)
growth (SK-MEL-2 melanoma): 133%
growth (EKVX NSCLC): 102%
growth (SN12C renal): 93.8%
growth (UO-31 renal): 90.7%
growth (TK-10 renal): 106%
growth (CAKI-1 renal): 93.5%
growth (A498 renal): 114%
growth (CCRF-CEM leukemia): 100%
growth (MOLT-4 leukemia): 105%

CC(c1ccccc1)N1C(=O)CSC1=S (centres undefined)
growth (SK-MEL-2 melanoma): 1.02% (active)
growth (EKVX NSCLC): 52.1%
growth (SN12C renal): 62.4%
growth (UO-31 renal): 49.2%
growth (TK-10 renal): 42.3%
growth (CAKI-1 renal): 61.1%
growth (A498 renal): 78.1%
growth (CCRF-CEM leukemia): 63.8%
growth (MOLT-4 leukemia): 28.3%

CCOC(=O)/C(C#N)=C\c1c[nH]c2ccccc12
growth (SK-MEL-2 melanoma): 105%
growth (EKVX NSCLC): 75.7%
growth (SN12C renal): 90.5%
growth (UO-31 renal): 69.6%
growth (TK-10 renal): 221%
growth (CAKI-1 renal): 30.8%
growth (A498 renal): 153%
growth (CCRF-CEM leukemia): 108%
